# From the supplement of paper PMC11219838
# Test system: Meloidogyne hapla J2
# Experiment: proportion of mobile M. hapla J2 relative to DMSO control (fraction of DMSO control); higher = more viable, less nematicidal, active = 0.7 or less
# Conditions: 60 µM; 5 days; temperature: 20 °C
# In short: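 Sealed 96-well plates, each well holding around 25 M. hapla J2 in distilled water with compound pinned to 60 µM final (0.6% v/v DMSO), were shaken at 200 rpm for 5 days at 20 °C. Then 2 µL of 1 M NaOH was added to each well. Microscope-scored mobility was normalised to the mean of DMSO-only wells from the same plate. Eight such wells were on each plate, and the two biological replicates were averaged.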
row,Compound,proportion of mobile M. hapla J2
1,Cc1ccc(-c2noc(-c3ccc(Cl)cc3)n2)cc1,1.03 (inactive)
2,COc1ccc(-c2nnc(SCC(=O)Nc3c(F)cc(F)cc3Br)o2)cc1,1.03 (inactive)
3,COc1ccc(-c2noc(-c3ccccc3C(=O)Nc3cccc(C)c3C)n2)cc1,0.912 (inactive)
4,Fc1ccc(-c2noc(-c3ccc(Cl)cc3)n2)cc1,1.03 (inactive)
5,Fc1ccc(OCc2nc(-c3ccc(Cl)cc3)no2)cc1,1.1 (inactive)
6,COc1ccc(Br)cc1-c1noc(-c2ccncc2)n1,0.759 (inactive)
7,Cc1ccccc1OCc1nc(-c2cccc(C(F)(F)F)c2)no1,0.946 (inactive)
8,O=C(CSc1nnc(-c2ccccc2)o1)NC1CCCCC1,1.01 (inactive)
9,Clc1ccccc1OCc1nc(-c2ccc(Br)cc2)no1,1.02 (inactive)
10,Clc1ccc(CSc2nnc(-c3ccccn3)o2)cc1,0.835 (inactive)
11,O=C(CSc1nnc(-c2ccco2)o1)Nc1cccc(Cl)c1Cl,0.866 (inactive)
12,O=C(CSc1nnc(-c2ccc(Br)cc2)o1)OCc1ccccc1,1.02 (inactive)
13,Clc1cc(Br)ccc1OCc1nc(-c2cccnc2)no1,1.04 (inactive)
14,COc1cccc(OCc2nc(-c3cccc(C)c3)no2)c1,0.866 (inactive)
15,O=C(Nc1ccccc1-c1nc(-c2cccnc2)no1)c1cccs1,1.02 (inactive)
16,Fc1ccccc1-c1nc(-c2ccc(Cl)cc2)no1,0.956 (inactive)
17,COc1cccc(-c2noc(-c3cc(C)ccc3C)n2)c1,0.995 (inactive)
18,Cc1cc(C)c(OCc2nc(-c3ccncc3)no2)c(C)c1,0.938 (inactive)
19,CCN(C(=O)CSc1nnc(-c2ccncc2)o1)c1ccccc1,0.965 (inactive)
20,Clc1ccc(-c2nc(-c3ccc4c(c3)OCO4)no2)cc1,1.03 (inactive)

row,Compound,proportion of mobile M. hapla J2
1,Cc1ccc(C)c(-c2nc(-c3ccc(Cl)cc3)no2)c1,0.93 (inactive)
2,CCOc1nc(-c2ccc(C)cc2)ccc1-c1noc(-c2ccc(F)cc2)n1,0.829 (inactive)
3,Clc1ccc(-c2nnc(SCc3ccccc3)o2)cc1,0.827 (inactive)
4,Fc1ccc(-c2nc(-c3ccc(Br)cc3)no2)cc1,0.848 (inactive)
5,Cc1cc(Cl)ccc1OCc1nc(-c2ccccc2)no1,1.02 (inactive)
6,CCOc1cc(-c2nc(-c3ccc(OC)cc3)no2)cc(OCC)c1OCC,0.998 (inactive)
7,Cn1c(SCc2nnc(-c3ccccc3)o2)nnc1-c1ccco1,0.827 (inactive)
8,Clc1ccc(OCc2nc(-c3ccccn3)no2)c(Br)c1,1.04 (inactive)
9,NC(=O)COc1ccccc1-c1nc(-c2ccccc2Cl)no1,0.851 (inactive)
10,Cc1ccccc1OCc1nc(-c2ccc(NC(=O)c3ccc(Br)o3)cc2)no1,0.726 (inactive)
11,Clc1ccc(CSc2nnc(-c3ccccc3Cl)o2)cc1,0.888 (inactive)
12,Cc1ccccc1CSc1nnc(-c2ccccc2)o1,1.02 (inactive)
13,Clc1ccc(-c2noc(COc3ccc4c(c3)OCO4)n2)cc1,0.899 (inactive)
14,c1coc(-c2nnc(-c3ccco3)o2)c1,1.03 (inactive)
15,COc1ccc(-c2noc(COc3ccc4c(c3)CCCC4)n2)cc1,0.959 (inactive)
16,COc1ccccc1OCc1nc(-c2ccc(Cl)cc2)no1,1.01 (inactive)
17,COc1ccc(Cl)cc1-c1noc(COc2ccccc2C)n1,0.977 (inactive)
18,Clc1ccccc1-c1noc(-c2cccnc2)n1,0.883 (inactive)
19,Clc1cc(Br)ccc1OCc1nc(-c2ccncc2)no1,0.953 (inactive)
